Results as given in PubChem BioAssay.
Activity calls are given as the source filed them. No rule for the calls is given here.

Target: Pantothenate synthetase (Mycobacterium tuberculosis (strain ATCC 25618 / H37Rv)) (UniProt P9WIL5)
Assay: Recombinant Mtb pantothenate synthetase (PanC) inhibitors, coupled enzyme, confirmatory (AID 375);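 also: 0% = full reaction with vehicle and 100% = no enzyme background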
Settings: coupled enzyme assay; at 10 µM, active compounds read high

Chain of Pantothenate synthetase (Mycobacterium tuberculosis (strain ATCC 25618 / H37Rv)) (P9WIL5 whole entry, looked up): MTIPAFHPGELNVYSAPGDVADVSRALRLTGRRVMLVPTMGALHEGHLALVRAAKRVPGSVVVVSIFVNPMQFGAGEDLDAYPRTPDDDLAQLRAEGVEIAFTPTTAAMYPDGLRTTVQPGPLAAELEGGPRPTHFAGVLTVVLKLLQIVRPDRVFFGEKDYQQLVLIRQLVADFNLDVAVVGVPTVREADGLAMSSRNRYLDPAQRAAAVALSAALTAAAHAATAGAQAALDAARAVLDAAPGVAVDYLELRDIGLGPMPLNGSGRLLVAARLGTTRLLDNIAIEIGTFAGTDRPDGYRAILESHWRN

Row | Compound | inhibition
1 | O=C(NCC12CC3CC(C1)CC(CNC(=O)N1CCCC1)(C3)C2)N1CCCC1 | 0% (inactive)
2 | COc1ccc(C2NC(c3ccc(OC)c(OC)c3OC)C(C)C(=O)C2C)c(OC)c1OC (stereo not given) | 0% (inactive)
3 | CCOc1ccccc1C(=O)Nc1cc(=O)n(C)c(=O)n1C | 10% (inactive)
4 | C/C(=N\O)c1ccc2c3c([nH]c2c1)CCCC3 | 2% (inactive)
5 | c1ccc(-c2nnc(CN3CCC4(CC3)OCCO4)o2)cc1 | 1% (inactive)
6 | O=C(Nc1cc(C(F)(F)F)ccc1Cl)c1cc(C2CC2)on1 | 2% (inactive)
7 | CC(C)(C)c1ccccc1NC(=O)c1cccnc1 | 10% (inactive)
8 | O=C(CN1CCN(Cc2ccccc2F)C1=O)NCc1cccnc1 | 0% (inactive)
9 | O=C(Nc1cccnc1N1CCOCC1)c1ccco1 | 10% (inactive)
10 | COc1cccc(-n2c(SC3CCOC3=O)nc3ccccc3c2=O)c1 (stereo not given) | 2% (inactive)
11 | CC1CCCC(C)N1C(=O)CSc1nnc(-c2cccs2)o1 (stereo not given) | 1% (inactive)
12 | COc1ccccc1NC(=O)c1ccc(COc2ccccc2OC)o1 | 0% (inactive)
13 | O=C(c1ccco1)N1CCN(C(=O)c2sccc2-c2ccccc2)CC1 | 0% (inactive)
14 | Cc1cc(NC(=O)C23CCC(C)(c4nc5cc(Cl)c(Cl)cc5nc42)C3(C)C)no1 (stereo not given) | 0% (inactive)
15 | O=C(CCS(=O)(=O)c1cccc2nsnc12)NCc1ccccc1 | 0% (inactive)
16 | Cc1nc2sc(C(c3cccs3)N3CC(C)CC(C)C3)c(O)n2n1 (stereo not given) | 0% (inactive)
17 | O=C(Nc1ccc(O)cc1)C1CCCN1S(=O)(=O)c1ccc(F)cc1 (stereo not given) | 0% (inactive)
18 | Cc1ccccc1-n1c(=O)c2ccccc2n2nnnc12 | 0% (inactive)
19 | O=c1oc2c3c4c(cc2s1)CCCN4CCC3 | 0% (inactive)
20 | O=C(COc1ccc(Cl)cc1)Nc1nc(-c2cccs2)cs1 | 1% (inactive)

Row | Compound | inhibition
21 | CC1(C)Cc2nc3oc4c(N(CCO)Cc5ccccc5)ncnc4c3cc2CO1 | 0% (inactive)
22 | COc1cccc(-c2noc(C3CCCN(C(=O)Cc4ccccc4)C3)n2)c1 (stereo not given) | 0% (inactive)
23 | C=CCN(CC=C)C(=O)CN1C(=O)c2ccccc2C1=O | 0% (inactive)
24 | Cc1cc(C)c2[nH]c(=O)c(C(c3nnnn3Cc3ccc4c(c3)OCO4)N3CCC(C)CC3)cc2c1 (stereo not given) | 0% (inactive)
25 | Cn1c(=O)[nH]c(=O)c2[nH]c(NCCCN3CCOCC3)nc21 | 0% (inactive)
26 | Cc1c(C(=O)O)sc2nc3n(c(=O)c12)CCC(C)CC3 (stereo not given) | 2% (inactive)
27 | COc1ccc(OC)c(C(=O)c2nc3c(n2O)CCCCC3)c1 | 0% (inactive)
28 | N=c1c[n+](N2CCOCC2)[n-]o1 | 0% (inactive)
29 | O=c1[nH]c2cc3c(cc2cc1C(c1nnnn1C1CCCCC1)N1CCSCC1)OCCO3 (stereo not given) | 4% (inactive)
30 | COc1ccc(CNc2nc(SCC(=O)NCc3ccco3)nc3ccccc23)cc1 | 10% (inactive)
31 | Cc1nc2ccccn2c1P(=O)(N1CCCCC1)N1CCCCC1 | 4% (inactive)
32 | Oc1ccc(N2CCN(C(c3cccnc3)c3nnnn3Cc3ccccc3)CC2)cc1 (stereo not given) | 0% (inactive)
33 | CCn1nnnc1SCC(=O)N1CCOCC1 | 11% (inactive)
34 | COc1ccc(OC)c(C(C)NC=O)c1 (stereo not given) | 4% (inactive)
35 | CCCOc1ccc(C2c3c(oc4ccccc4c3=O)C(=O)N2CCCN2CCOCC2)cc1 (stereo not given) | 4% (inactive)
36 | O=C1CC(c2ccccc2)Cc2nc(N3CCc4ccccc43)ncc21 (stereo not given) | 1% (inactive)
37 | Cc1cccc(N(CC(N)=O)S(C)(=O)=O)c1C | 0% (inactive)
38 | CCN(C(=O)CCc1nc(-c2ccccc2F)no1)c1cc(OC)ccc1OC | 0% (inactive)
39 | CC(C)C(NC(=O)OCc1ccccc1)C(=O)OCC(=O)NCc1ccco1 (stereo not given) | 7% (inactive)
40 | CCOc1cc(C(=O)NCc2ccncc2)cc(OCC)c1OCC | 9% (inactive)
